This is a sample that favours compounds with a hit; in the whole collection about 7.5% have one here.
SMN2 splice enh = SMN2 splice variant enhancement; 210,000 compounds, 2.8% hits; Potency, µM (top dose mostly 46.1 µM), for the others: at the highest dose activity change, positive = activation, usual class: activators; HEK293 SMN2-luciferase splicing reporter, luminescence, 30-36 h; further: % of control where 0% means no effect; nearly all actives have a fitted effect of over 55% in size
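qHTS luciferase splicing reporter: luminescence rises when SMN2 exon 7 is included in transfected HEK293 cells. Compound exposure lasted 30-36 h at 37C, with 4.5 mM final sodium butyrate as control, followed by a ONE-Glo read.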
NPC1 prom act = activates the NPC1 promoter; Huh7 NPC1 promoter luciferase reporter, 24 h; Potency, µM (highest dose often 9.22 µM), inactives show top-dose activation, hits mostly activators; 320,000 compounds, 2.4% hits; further: % of control where 0% means no effect; nearly all actives have a fitted effect of over 60% in size
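NPC1 promoter–luciferase Huh7 cells; 24 h compound; luminescence.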
KinaseGlo FLuc = counter-screen: inhibitors of Kinase-Glo firefly luciferase | Potency, µM (highest dose often 38.3 µM), inactives show top-dose activity change, negative = inhibition, most hits filed as inhibitors | Kinase-Glo luciferase, ATP luminescence, 8 min | 200,000 compounds, 0.28% hits; further: on the % scale 0 is the no-effect control and ±100 the full control effect; nearly all actives have a fitted effect of over 60% in size
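Substrate mix (final 50 mM imidazole pH 7.2, 50 mM KCl, 7 mM MgCl2, 10 uM ATP, 0.01% Tween 20, 0.05% BSA) plus pin-tool compound, then Kinase-Glo detection mix; 8 min ambient, luminescence read.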
FLuc modulator = counter-screen for miR-21 project: firefly luciferase inhibitors or activators; P08659; purified FLuc, Km substrates, luminescence inhibition; Potency, µM (doses to about 57.5 µM), inactives show top-dose activity change, negative = inhibition, actives largely listed as inhibitors; 360,000 compounds, 6.9% hits; AID 588342;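 further: plate controls were vehicle for no effect and reference inhibitor for full effect; nearly all actives have a fitted effect of over 55% in size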
Target sequence (P08659 whole entry, looked up): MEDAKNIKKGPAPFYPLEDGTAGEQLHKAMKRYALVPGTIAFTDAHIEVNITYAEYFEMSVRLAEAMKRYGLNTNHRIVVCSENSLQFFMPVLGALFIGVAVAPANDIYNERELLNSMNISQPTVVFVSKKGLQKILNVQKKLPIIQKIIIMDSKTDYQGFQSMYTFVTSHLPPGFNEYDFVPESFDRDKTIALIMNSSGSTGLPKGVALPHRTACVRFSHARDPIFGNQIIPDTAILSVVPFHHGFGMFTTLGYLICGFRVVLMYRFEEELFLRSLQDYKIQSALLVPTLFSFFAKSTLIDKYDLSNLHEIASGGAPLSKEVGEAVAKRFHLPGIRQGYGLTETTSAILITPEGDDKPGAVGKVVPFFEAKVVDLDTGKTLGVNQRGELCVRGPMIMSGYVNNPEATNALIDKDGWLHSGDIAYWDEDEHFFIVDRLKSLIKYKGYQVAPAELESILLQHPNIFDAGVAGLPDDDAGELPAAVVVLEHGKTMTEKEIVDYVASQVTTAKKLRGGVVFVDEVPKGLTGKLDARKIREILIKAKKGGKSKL
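Purified P. pyralis luciferase, 10 nM final, with Km-level 10 uM D-luciferin and 10 uM ATP in 50 mM Tris acetate pH 7.5, 10 mM Mg acetate, 0.01% Tween-20, 0.05% BSA; 6-point qHTS titration about 60 µM downward; luminescence read.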
ELG1 genotox = induces genotoxicity in HEK293T cells with luciferase-tagged ELG1; HEK293T ELG1-luciferase reporter, luminescence, 16 h; Potency, µM (titrated, usually from 46 µM), for the others: top-dose activity change, positive = activation, usual class: activators; 330,000 compounds, 1.3% hits; AID 504466; further: % of control where 0% means no effect; nearly all actives have a fitted effect of over 60% in size
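Genotoxic stress is detected as increased luminescence from luciferase-tagged ELG1 in HEK293T cells, measured with ONE-Glo after a 16 hr treatment at 37 °C.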
Rab9 prom act = Rab9 promoter activation | Huh7 Rab9 promoter-luciferase reporter, luminescence, 24 h | Potency, µM (series often up to 9.22 µM), without a hit: at the highest dose activation, negative = inhibition, most hits filed as activators | 320,000 compounds, 2.8% hits; further: % of control where 0% means no effect; nearly all actives have a fitted effect of over 60% in size
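Huh7 reporter line, Rab9 promoter upstream of luciferase. Compound exposure 24 h at 37 °C in reduced-serum medium with 10% FBS. Read-out: luminescence.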
* hit, by the source's call; ? = inconclusive; nt = no result given; [ ] = remark or other dose. The call rests on the fitted dose curve; in most records, active means well fitted curve in the direction sought with a large enough effect; inconclusive means small, poorly fitted or top-dose-only effect, or another doubt; inactive means no such curve, though single readings can be large; an effect the other way counts as inactive or inconclusive. Potency means the concentration at half of the fitted maximal effect.

SMILES | SMN2 splice enh | NPC1 prom act | KinaseGlo FLuc | FLuc modulator | ELG1 genotox | Rab9 prom act
CCOC(=O)C(N)CSC1CC(=O)N(CCc2ccccc2)C1=O (centres undefined) | nt | -6% | nt | -4% | -2% | 3%
COc1ccc(NC(=O)c2ccc(-n3nc(C)cc3C)cc2)cc1OC | -21% | -2% | -9% | 15µM* | 0% | 18%
O=C(Cc1ccccc1)NCCSCc1ccco1 | -5% | -1% | 1% | -20% | 7% | 29%
CS(=O)(=O)c1ccc2nc(NC(=O)c3cccc(Cl)c3)sc2c1 | nt | 17% | nt | ? | 12% | 1%[1.84 µM]
CCOc1cc(C2c3c(oc4ccccc4c3=O)C(=O)N2Cc2ccc3c(c2)OCO3)ccc1O (centres undefined) | -14% | nt | nt | -1% | nt | nt
COc1ccc(/C=C/C(=O)Nc2cc(=O)n(C)c(=O)n2C)cc1 | 7% | 1% | -7% | 9.5µM* | 13% | -1%
Cc1cccc(OCc2nc(-c3nonc3N)no2)c1C | 10µM* | 3.2µM* | 1% | ? | 10µM* | ?
CCc1cccc(NC(=O)Nc2cccs2)c1 | 13µM* | ? | -2% | 8.5µM* | ? | 2.8µM*
CN(C)/C=C/C(=O)c1ccc(Cl)s1 | 2% | 6% | -4% | -13% | ? | 13%
NC(=O)c1c(NC(=O)c2ccc(F)cc2)sc2c1CCC2 | nt | 1.8µM* | nt | 4.3µM* | ? | 1.8µM*
CC(=O)Nc1c(C)nn(-c2ccccc2)c1N1CCC(C(=O)Nc2cccc(C(F)(F)F)c2)CC1 | nt | nt | nt | 0% | nt | nt
Cc1ccc2oc(C(=O)N3CCC(C(N)=O)(N4CCCCC4)CC3)c(C)c2c1 | nt | -1% | nt | -1% | -2% | 0%
COc1ccc(NC(=O)c2cc(C3CC3)nc3c2c(C)nn3-c2ccccc2)c(OC)c1 | nt | nt | nt | -6% | nt | nt
Cc1cc(C(=O)CSc2ccc(Cl)cc2)cc(C)c1OC(=S)N(C)C | -9% | 2.8µM* | 1% | 9.5µM* | ? | ?
O=C(/C=C/c1ccc(O)cc1)c1ccc(NC2=C(N3CCCCC3)C(=O)c3ccccc3C2=O)cc1 | -99% | -35% | -12% | 7.6µM* | -6% | -29%
COC(=O)c1cccc(NC(=O)c2cc3sccc3n2C)c1 | 11µM* | 1.3µM* | 1% | 15µM* | ? | 1.8µM*
COc1ccc(C)cc1NC(=O)c1sc2ncn(CC(=O)N3CCCCC3)c(=O)c2c1C | nt | -5% | nt | 0% | 3% | -6%
COc1ccc(NC(=O)COc2ccc(C(=O)OCC(=O)N(C(C)C)C(C)C)cc2OC)cc1 | -20% | -5% | 0% | 4% | -1% | 1%
CN(C)/C=C/C(=O)c1cnc(-c2ccc(Cl)cc2)s1 | 10µM* | 1µM* | -8% | 2.7µM* | ? | 0.5µM*
Cc1ccc2c(Cl)c(C(=O)NCCc3ccccc3)sc2c1 | 16µM* | 3.5µM* | -1% | 6µM* | ? | 2.5µM*
Cn1c(SCc2ccc([N+](=O)[O-])cc2)nnc1-c1cccnc1 | 10% | -2% | -5% | -1% | -1% | -10%
COc1ccccc1NC(=O)c1ccc(CN2C(=O)C(C)=C(c3ccc(C)c(C)c3)S2(=O)=O)cc1 | nt | nt | nt | 4% | nt | nt
COc1ccc(C(=O)Nc2ccc3cn[nH]c3c2)c(OC)c1 | 13µM* | ? | 2% | 6µM* | ? | ?
Cc1ccccc1OCC(=O)Nc1ccc(C(=O)OCc2cc(=O)n3c(C)csc3n2)cc1 | nt | nt | nt | 0% | nt | nt
Cc1cc(NC(=O)c2cc(-c3ccc(F)cc3)on2)nn1Cc1ccc(Cl)cc1 | -20% | nt | nt | -6% | nt | nt
SMILES | SMN2 splice enh | NPC1 prom act | KinaseGlo FLuc | FLuc modulator | ELG1 genotox | Rab9 prom act
O=S(=O)(c1ccc(-c2cc(C(F)(F)F)on2)s1)N1CCN(c2cccc(Cl)c2)CC1 | nt | nt | nt | -5% | nt | nt
O=C(O)Cc1ccc(NC(=O)C(c2ccccc2)c2ccccc2)cc1 | nt | -1% | -1% | -2% | 0% | -5%
O=C(O)c1cccc(NC(=O)c2ccc(Cl)c(S(=O)(=O)N3CCCCCC3)c2)c1 | 8.9µM* | 0.32µM* | 0% | 0.11µM* | 2.3µM* | 0.35µM*
c1coc(-c2nnc(NC3=NCCC3)o2)c1 | 13µM* | ? | -20% | 19µM* | 16µM* | 3.5µM*
CCOC(=O)c1c(C2CC2)csc1NC(=O)COC(=O)CCS(=O)(=O)c1ccc(C)cc1 | 2% | -1% | 0% | 1% | 8% | 1%
COc1ccccc1/C=C(/C#N)C(=O)O | nt | -3% | nt | -3% | 3% | -2%
O=C(Nc1ccc(SC(F)F)cc1)c1ccc2c(=O)n3c(nc2c1)CCC3 | nt | 18% | nt | 2.4µM* | 11% | ?
CC(C)(C)C(=O)/C=c1\[nH]c(=O)/c(=C\c2ccc(F)cc2)s1 | -16% | 0% | -3% | 24µM* | -21% | -4%
Cc1ccnc(NC(=O)c2ccc(Cl)c(S(=O)(=O)N3CCCCC3)c2)c1 | nt | 4% | nt | nt | -2% | 13%
Cc1cccc(/C(N)=N/OC(=O)c2ccc(Cl)cc2Cl)c1 | 5µM* | 0.13µM* | ? | 0.48µM* | ? | 0.32µM*
CCCn1c(N)c(N(CCOC)C(=O)c2cccc(S(=O)(=O)N3CCCc4ccccc43)c2)c(=O)[nH]c1=O | nt | 6% | nt | 0% | 0% | -1%
CCOc1ccc(CCNC(=O)CCc2cn(Cc3ccc(C)cc3)c3ccccc23)cc1 | nt | nt | nt | -8% | nt | nt
O=c1ccc2cc3c(-c4ccccc4)coc3cc2o1 | nt | -1% | nt | 19µM* | 7% | 3%
Cc1ccc(NC(=O)C2CCCN(c3ncccn3)C2)cc1F (centres undefined) | 18µM* | 3.5µM* | -8% | 11µM* | 9.2µM* | ?
Cc1cc(C(=O)O)c(C)n1-c1ccccc1 | -10% | 4% | 2% | 5% | 1% | -1%
COc1ccc(S(=O)(=O)N2CCCC(N(C)CCc3ccccc3)C2)cc1OC (centres undefined) | nt | -6% | nt | 3% | -4% | 0%
O=C(O)CCc1ccc(-c2ccc(Cl)cc2)o1 | -3% | 8% | -4% | 15µM* | ? | 2%
CCCCOC(=O)c1ccc(NC(=O)Cn2nnc3sc4c(c3c2=O)CCCC4)cc1 | 2% | nt | nt | -19% | nt | nt
Cc1ccc(CNc2ccc3c(c2)ncn3C(C)(C)C)cc1 | 10µM* | 1.8µM* | 2% | 9.5µM* | ? | 4µM*
Cc1cc(C=C2C(=O)c3ccccc3C2=O)c(C)n1-c1ccc(C(=O)O)cc1 | nt | 2% | nt | 19µM* | 7% | -2%
O=C(Nc1nc2c(s1)CCCC2)c1ccc(N2C(=O)CCC2=O)cc1 | nt | ? | nt | 19µM* | ? | ?
CCN(CC)CCNC(=O)C(=O)NCC(c1cccnc1)N1CCN(c2ccc(F)cc2)CC1 (centres undefined) | nt | nt | nt | 0% | nt | nt

Screens (PubChem)
